Assay outcomes deposited in PubChem BioAssay by National Center for Advancing Translational Sciences (NCATS).
Sm TGR inh – qHTS Assay for the Inhibitors of Schistosoma Mansoni Peroxiredoxins | Potency, µM (titrated, usually from 114 µM), for inactives: top-dose activity change, negative = inhibition, usual class: inhibitors | hit rate 3% among 360,000 | Schistosoma mansoni thioredoxin glutathione reductase (TGR), Q962Y6 | AID 485364, 2010 | purified TGR, DTNB reduction, TNB absorbance 405 nm; note: potency is the fitted concentration of half-maximal effect; nearly all actives have a fitted effect of over 60% in size
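Kinetic colorimetric format: TGR-catalysed, NADPH-driven DTNB reduction monitored via TNB absorbance. Enzyme dispensed at 20 nM; compound exposure 15 min at room temperature before reaction start.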
HCMV inh – qHTS Assay for inhibitors of the human cytomegalovirus (HCMV). hit rate 4.5% among 410,000. AID 1259415, 2018. HFF cells, HCMV-luciferase reporter, 72 h; active compounds read low. activity change, negative = inhibition, % at 57.5 µM; in the data active = activity change below about -60%; inconclusive = no clear call, values can overlap the other calls; inactive = above about -39%
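Steps: HFFs plated, 16 h 37C; compounds added; HCMV-luciferase added to MOI 1 PFU/cell; 72 h 37C; OneGlo reagent, 5 min room temperature; luminescence read, normalized to controls.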
Pf growth 96h – Primary qHTS for delayed death inhibitors of the malarial parasite plastid, 96 hour incubation. P. falciparum luciferase reporter growth, 96 h. Potency, µM (series often up to 28.7 µM), for inactives: at the highest dose activity change, negative = inhibition, usual class: inhibitors. hit rate 6.9% among 320,000. AID 504834, 2011; note: potency is the fitted concentration of half-maximal effect
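Plates of compound plus infected erythrocytes (2% hematocrit, 0.05% parasitemia final) incubate 96 hours, 37 C, 5% CO2. Detection reagent added; reduced luminescence from the parasites' luciferase reporter flags inhibition.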
Pf growth 48h – Primary qHTS for delayed death inhibitors of the malarial parasite plastid, 48 hour incubation | P. falciparum luciferase growth in erythrocytes, 48 h | Potency, µM (top dose mostly 28.7 µM), for the others: at the highest dose activity change, negative = inhibition, actives largely listed as inhibitors | hit rate 5.9% among 310,000 | AID 504832, 2011; note: potency is the fitted concentration of half-maximal effect
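Luciferase-expressing P. falciparum in infected erythrocytes (2% hematocrit, 0.1% parasitemia final) in RPMI 1640/0.5% Albumax were exposed to compound for 48 hours at 37 C, 5% CO2; growth read as luminescence.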
Giardia FBPA inh – qHTS Assay for Inhibitors of Fructose-1,6-bisphosphate Aldolase from Giardia Lamblia; purified Giardia FBPA; Potency, µM (highest dose often 59.6 µM), without a hit: at the top dose activity, negative = inhibition, hits mostly inhibitors; hit rate 0.71% among 290,000; note: potency is the fitted concentration of half-maximal effect; nearly all actives have a fitted effect of over 55% in size
Target sequence (A8B2U2 whole entry, looked up): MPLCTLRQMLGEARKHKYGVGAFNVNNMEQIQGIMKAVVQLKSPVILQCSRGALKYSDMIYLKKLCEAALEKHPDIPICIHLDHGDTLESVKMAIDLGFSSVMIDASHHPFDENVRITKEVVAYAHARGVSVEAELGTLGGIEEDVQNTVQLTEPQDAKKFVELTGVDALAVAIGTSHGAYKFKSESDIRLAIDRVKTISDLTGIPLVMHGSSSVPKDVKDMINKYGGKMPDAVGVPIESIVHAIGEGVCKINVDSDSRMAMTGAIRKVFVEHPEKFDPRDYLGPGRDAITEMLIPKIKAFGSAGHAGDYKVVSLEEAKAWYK
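40 nM FBPA preincubated 10 min at RT with compound (up to 57.5 uM final), then substrate plus GAPDH/TPI/NAD/arsenate coupling and diaphorase/resazurin added. Fluorescence read after 20 min at RT, 525/598 nm.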
Starred values were filed as active, the others as inactive. In the library only some 14% were active in any assay of this set; here they are far more common. Unless noted, calls come from the whole dose curve; as a rule, active = well fitted curve in the direction sought with a large enough effect; inconclusive = small, poorly fitted or top-dose-only effect, or another doubt; inactive = no such curve, though single readings can be large; an effect the other way counts as inactive or inconclusive. % is set by controls: 0 for no effect and ±100 for the full control effect.

For CN(CC(=O)Nc1c(Cl)cccc1Cl)C(=O)Cc1ccsc1 the results were HCMV inh 0.
`O=C(CN(c1ccc2c(c1)OCCO2)S(=O)(=O)c1ccccc1)NCc1ccc(Cl)cc1` gave Sm TGR inh 0%, HCMV inh inconclusive, Pf growth 96h 12µM*, Pf growth 48h -26% and Giardia FBPA inh -2%.
Screening CC(C)(C)c1ccc(C(=O)Nc2ccc(-c3nc4ccccc4o3)c(O)c2)cc1 returned Sm TGR inh -3% and HCMV inh -12.
`O=c1c2ccccc2c(C=NC2CCN(Cc3ccccc3)CC2)c(O)n1Cc1ccc2c(c1)OCO2` gave Sm TGR inh -1%, HCMV inh 10, Pf growth 96h inconclusive, Pf growth 48h 4.7µM* and Giardia FBPA inh -9%.
For CCCN=C1N(C)C[C@@H]2[C@@H]3C(=O)N(C)C(=O)[C@@H]3[C@](C)(C(=O)OC)N12 the results were HCMV inh -15.
CCCCC1CCC(C(=O)Nc2ccccc2N2CCOCC2)CC1 (centres undefined) was read as Sm TGR inh 7%, HCMV inh -15, Pf growth 96h inconclusive and Pf growth 48h 15µM*.
`O=S(=O)(c1ccc(Cl)cc1)N1CCN=C1SCc1cccc(Cl)c1` gave Sm TGR inh -13%, HCMV inh -62*, Pf growth 96h inconclusive, Pf growth 48h -2% and Giardia FBPA inh -7%.
Screening CCCCn1c(SCCN2CCCCC2)nc2c1c(=O)n(C)c(=O)n2C returned HCMV inh -24.
Screening O=[N+]([O-])c1cc2ccccc2c(O)c1O returned HCMV inh -100*.
Brc1ccc(-[n+]2c(-c3ccccc3)cc(-c3ccccc3)cc2-c2ccccc2)cc1 was read as Sm TGR inh -21%, HCMV inh -98*, Pf growth 96h 0.83µM* and Pf growth 48h 1.9µM*.
CN1CCN(c2ccc(Nc3ccnc4cc(Cl)ccc34)cc2)CC1 was read as Sm TGR inh 3%, HCMV inh -83*, Pf growth 96h inconclusive, Pf growth 48h 0.026µM* and Giardia FBPA inh -5%.
For CC/C(=C/c1sc2ccccc2[n+]1CC)SC the results were Sm TGR inh 2%, HCMV inh -6, Pf growth 96h 1.7µM*, Pf growth 48h inconclusive and Giardia FBPA inh 1%.
Screening CC1CCc2c(sc(NC(=O)Cn3cnc([N+](=O)[O-])n3)c2C(N)=O)C1 (centres undefined) returned Sm TGR inh 4%, HCMV inh -62*, Pf growth 96h 28%, Pf growth 48h 3% and Giardia FBPA inh 0%.
For CN(O)/C=C/C(=O)c1ccc(Br)cc1 the results were Sm TGR inh 8.9µM*, HCMV inh inconclusive, Pf growth 96h -1%, Pf growth 48h 0% and Giardia FBPA inh -2%.
Screening COc1ccc(C(=O)Oc2ccc[nH]c2=O)cc1 returned Sm TGR inh -8%, HCMV inh 34, Pf growth 96h 13%, Pf growth 48h inconclusive and Giardia FBPA inh -3%.
For CCc1nc2ccc(C(=O)NCCCn3ccnc3)cn2c1N(CC)C(=O)NCCc1ccccc1 the results were HCMV inh 51.
Screening CCN(C(=O)COC(=O)c1oc2ccccc2c1C)c1c(N)n(Cc2ccccc2)c(=O)[nH]c1=O returned Sm TGR inh 2%, HCMV inh -7, Pf growth 96h inconclusive and Pf growth 48h inconclusive.
Screening Fc1ccccc1-c1nnc2ccc3ccccc3n12 returned Sm TGR inh 1%, HCMV inh 46, Pf growth 96h inconclusive, Pf growth 48h 8% and Giardia FBPA inh -15%.
`COc1ccc(-n2c(-c3ccccc3F)nc3ccccc3c2=O)cc1` gave HCMV inh -13.
For CCC[C@@H]1C[C@@]1(CCC)C(NP(=O)(c1ccccc1)c1ccccc1)c1ccc(Cl)cc1 (some centres undefined) the results were Giardia FBPA inh -3%.
`CCn1ncc([C@@H]2C[C@H]3CN(Cc4cccc(Cl)c4)C(=O)[C@]34CCCN24)c1C` gave Sm TGR inh -25%, HCMV inh -4, Pf growth 96h 22%, Pf growth 48h inconclusive and Giardia FBPA inh 0%.
`COc1ccc2[nH]c(=O)c(CN(C(=O)C3CCCO3)c3cccc(C)c3)cc2c1` (centres undefined) gave Sm TGR inh 44%, Pf growth 96h 8.3µM*, Pf growth 48h 11% and Giardia FBPA inh -5%.
For COc1ccc(-c2ccc3c(c2)c(Sc2ccccc2)c(-c2ccccc2)n3C)cc1 the results were HCMV inh -32.
`COc1cc(C)c(C(=O)Oc2cc(C)c(C(=O)O)c(O)c2)c(O)c1` gave Sm TGR inh 0%, HCMV inh 39, Pf growth 96h -14%, Pf growth 48h -6% and Giardia FBPA inh 11%.
Cc1cccc(CCNC(=O)CNS(=O)(=O)c2ccc3nc(C)sc3c2)c1 was read as Sm TGR inh 0%, HCMV inh inconclusive, Pf growth 96h inconclusive and Pf growth 48h -14%.
`O=C(NNc1ccccc1)c1ccc(Cl)c(Cl)c1` gave HCMV inh -77*.
Screening COCCn1c(SCc2ccc(C(=O)OC)o2)nc2ccccc2c1=O returned Sm TGR inh -23%, HCMV inh 25, Pf growth 96h -2%, Pf growth 48h -28% and Giardia FBPA inh -14%.
For CCOc1cc(CN2CCCC(N3CCN(c4ccc(F)cc4)CC3)C2)ccc1OC (centres undefined) the results were Sm TGR inh 1%, HCMV inh -25, Pf growth 96h -35%, Pf growth 48h 1µM* and Giardia FBPA inh 14%.
`COc1ccc(Cl)cc1NC(=O)CN(C)C(=O)c1cc(=O)c2ccccc2o1` gave Sm TGR inh -12%, HCMV inh 14, Pf growth 96h inconclusive and Pf growth 48h 12µM*.
For COc1ccc(OC)c(NC(=O)NCCc2c[nH]c3ccccc23)c1 the results were Sm TGR inh 6%, HCMV inh -87*, Pf growth 96h -14%, Pf growth 48h inconclusive and Giardia FBPA inh 5%.
CCCOc1ccc2cc(-c3ccccn3)c(=O)oc2c1 was read as Sm TGR inh 5%, HCMV inh -77*, Pf growth 96h -34%, Pf growth 48h -53% and Giardia FBPA inh -8%.
